GCN5L2 inh = qHTS Assay for Inhibitors of GCN5L2; actives 0.21% (n = 390,000); Histone acetyltransferase KAT2A (Homo sapiens), Q92830; GCN5L2 HAT assay, ThioGlo1 CoA-SH fluorescence; Potency, µM (doses to about 58.9 µM), for inactives: top-dose activity change, negative = inhibition, actives largely listed as inhibitors; note: % is set by controls: 0 for no effect and ±100 for the full control effect
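Enzyme at 20nM final was mixed with library compounds for 15 min at room temperature. Peptide H3(1-25) at 75uM, acetyl-CoA at 70uM and ThioGlo1 at 50uM were then added. Plates were read immediately and after 20 min (Ex340nm/Em540nm).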
Mito fusion yeast = qHTS Assay for Small Molecule Inhibitors of Mitochondrial Division or Activators of Mitochondrial Fusion; S. cerevisiae fusion-defective mutant growth rescue, CellTiterGlo 48 h; Potency, µM (titrated, usually from 46.1 µM), without a hit: top-dose growth rescue (activation), most hits filed as activators; actives 0.23% (n = 320,000); note: % of control where 0% means no effect; nearly all actives have a fitted effect of over 45% in size
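Growth-rescue viability read-out: after 48 h at the non-permissive 37C in glycerol/ethanol YPEG, yeast mitochondrial fusion mutants are measured by CellTiterGlo luminescence; compounds (23 nl pinned per well) restoring growth score as division inhibitors or fusion activators.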
PKM2 act = qHTS Assay for Activators of Human Muscle isoform 2 Pyruvate Kinase; Pyruvate kinase PKM (Homo sapiens), P14618; purified PKM2, Kinase-Glo ATP luminescence, activation; response scale: 0% is enzyme alone, no compound; Potency, µM (series often up to 57.5 µM), for the others: at the top dose activation, usual class: activators; actives 0.34% (n = 260,000); note: % is set by controls: 0 for no effect and ±100 for the full control effect; nearly all actives have a fitted effect of over 55% in size
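Purified hPK-M2 (>95%) run at intermediate activity with 0.1 mM ADP and 0.5 mM PEP in 50 mM imidazole pH 7.2, KCl, MgCl2; 1 h room temperature. ATP formed read by Kinase-Glo luminescence; normalized to uninhibited and no-enzyme controls.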
VDR inhibitor = Inhibitors of the vitamin D receptor (VDR): qHTS; Vitamin D3 receptor (Homo sapiens), P11473; actives 0.93% (n = 400,000); AID 504847, 2011; VDR-SRC2-3 peptide fluorescence polarization, 2 h; Potency, µM, inactives show max response, negative = inhibition, hits mostly inhibitors; note: % is set by controls: 0 for no effect and ±100 for the full control effect
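Signal is fluorescence polarization, reporting how far test compounds block the interaction of VDR with the SRC2-3 coregulator peptide after a 2 h room-temperature incubation.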
GLS inh = qHTS for Inhibitors of Glutaminase (GLS); Glutaminase kidney isoform, mitochondrial (Homo sapiens), O94925; GLS enzymatic activity, qHTS titration; Potency, µM (series often up to 45.5 µM), without a hit: at the top dose activity change, negative = inhibition, most hits filed as inhibitors; actives 0.21% (n = 410,000); note: % is set by controls: 0 for no effect and ±100 for the full control effect
Target sequence (O94925 whole entry, looked up, canonical isoform): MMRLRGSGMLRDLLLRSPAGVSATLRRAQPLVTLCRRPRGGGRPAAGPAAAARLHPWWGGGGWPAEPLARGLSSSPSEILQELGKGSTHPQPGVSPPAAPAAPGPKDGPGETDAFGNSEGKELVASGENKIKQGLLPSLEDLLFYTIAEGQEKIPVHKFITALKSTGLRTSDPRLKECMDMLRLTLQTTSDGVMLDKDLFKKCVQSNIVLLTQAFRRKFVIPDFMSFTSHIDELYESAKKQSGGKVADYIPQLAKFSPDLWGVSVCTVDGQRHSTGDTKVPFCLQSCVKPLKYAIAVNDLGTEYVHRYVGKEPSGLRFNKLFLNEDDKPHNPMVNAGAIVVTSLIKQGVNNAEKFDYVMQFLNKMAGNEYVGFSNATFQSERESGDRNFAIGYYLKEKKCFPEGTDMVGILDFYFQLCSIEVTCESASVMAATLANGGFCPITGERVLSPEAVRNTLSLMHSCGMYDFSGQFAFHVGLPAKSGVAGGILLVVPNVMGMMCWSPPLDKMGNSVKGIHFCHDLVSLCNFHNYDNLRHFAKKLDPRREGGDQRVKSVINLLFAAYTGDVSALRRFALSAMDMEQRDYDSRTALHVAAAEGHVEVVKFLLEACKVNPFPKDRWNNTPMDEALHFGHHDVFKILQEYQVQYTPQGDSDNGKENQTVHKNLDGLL
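hKGA in 45 mM KH2PO4 pH 8.2, 0.02% Tween-20 with pin-transferred compounds; 1 mM L-glutamine (stock) plus glutamate oxidase/HRP/Amplex Red coupling added. Fluorescence read initially and after 30 min at RT.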
PLK1 PBD inh = qHTS for Inhibitors of PLK1-PDB (polo-like kinase 1 - polo-box domain): Primary Screen. Serine/threonine-protein kinase PLK1 (Homo sapiens), P53350. Plk1 PBD binding of FITC phosphopeptide, fluorescence polarization. Potency, µM, for the others: max response, negative = inhibition, actives largely listed as inhibitors. actives 2.8% (n = 360,000); note: series mostly up to about 57 µM; % is set by controls: 0 for no effect and ±100 for the full control effect; nearly all actives have a fitted effect of over 65% in size
Starred values were filed as active, the others as inactive; u = inconclusive; x = no result shown; ! = not active in a repeat; [ ] = another dose, or the depositor's remark. Hits are enriched below; roughly 3.4% of the tested compounds scored in any of these assays. Calls come from the whole dose curve; as a rule, active = well fitted curve in the direction sought with a large enough effect; inconclusive = small, poorly fitted or top-dose-only effect, or another doubt; inactive = no such curve, though single readings can be large; an effect the other way counts as inactive or inconclusive. Potency is the fitted concentration of half-maximal effect.

SMILES | GCN5L2 inh | Mito fusion yeast | PKM2 act | VDR inhibitor | GLS inh | PLK1 PBD inh
O=C(Oc1ccccc1C(=O)Nc1ccccc1)c1ccccc1Br | -7.0% | 15.8µM* | 1.6% | 4.0% | 4.0% | -19.2%
COc1ccc(S(=O)(=O)N2CCC(N3CCN(Cc4ccccc4)C(=O)C3=O)CC2)cc1 | -4.3% | x | x | 10.8% | 1.6% | x
CN(C)c1ccc(/C=N/n2cnn(Cc3ccccc3Cl)c2=S)cc1 | -16.6% | 5.3% | 0.0% | -13.9% | 3.9% | u
CCCn1c(SCC(=O)N2CCCCC2)nnc1C(C)C | -4.6% | 2.4% | -2.3% | 79.4µM* | 2.0% | 10.6µM*
COc1ccc2cc3c(N)nn(C(=O)c4ccccc4Cl)c3nc2c1 | -20.6% | 10.6% | 20µM* | 6.2% | 17.6% | -7.2%
CCOc1ccc(C(=S)N2CCCC2)cc1 | -2.0% | -6.8% | 2.1% | 1.3% | -3.3% | -3.9%
NC(=S)c1ccc[n+]([C@@H]2O[C@@H](COP(=O)([O-])OP(=O)(O)OC[C@H]3O[C@@H](n4cnc5c(N)ncnc54)[C@H](OP(=O)(O)O)[C@@H]3O)C(O)C2O)c1 (stereo partly drawn) | -21.2% | u | x | 1.3% | x | x
CCOC(=O)C(NC(C)=O)(Nc1ccc(S(=O)(=O)Nc2cc(C)on2)cc1)C(F)(F)F (stereo not drawn) | 1.6% | -1.2% | -0.2% | 20.3% | 4.7% | -9.1%
O=C(O)CSc1ncnc2c1sc1nc(-c3ccccc3)c3c(c12)CCC3 | u | 6.0% | -0.1% | -10.9% | u | 29.9µM*
O=S(=O)(c1cccc(C(F)(F)F)c1)N1CCC(c2cc(-c3cccc4ccccc34)n[nH]2)CC1 | -8.1% | 0.3% | 1.5% | u | 125.8% | 18.9µM*
CSc1ncc(Cl)c(C(=O)C(C#N)c2nc3c(C)cc(C)cc3c(=O)[nH]2)n1 (stereo not drawn) | -20.8% | 17.5% | 1.5% | u | u | 21.2µM*
S=C(CN1CCCC1=S)N1CCOCC1 | x | x | x | -2.3% | -1.6% | -15.3%
COc1ccccc1NC(=O)C1=C(C)Nc2c(C(=O)Nc3cccc(C)c3)cnn2C1c1ccccc1C (stereo not drawn) | 28.2µM* | x | x | 15.0% | 5.5% | x
Cc1ccc(S(=O)(=O)N2CCCCC2)cc1NC(=O)Cn1cnnn1 | -0.7% | -1.4% | 14.1µM* | -8.2% | 3.9% | -7.4%
O=C(CC1Oc2ccccc2NC1=O)NCc1ccccc1 (stereo not drawn) | -4.2% | -1.8% | 1.1% | u | 1.8% | 21.2µM*
CCN(C(=O)CN1C(=O)COc2ccc(S(=O)(=O)N3CCCCCC3)cc21)c1cccc(C)c1 | -17.0% | 4.9% | x | u | -1.0% | 23.8µM*
CN(C)c1ncc2nc(-c3ccc(F)cc3)c(=O)n(C3CC3)c2n1 | u | x | x | -18.6% | x | x
CN(Cc1ccco1)c1ncncc1-c1cccnc1 | -1.5% | x | x | 44.7µM* | x | x
NC(=O)c1cc[n+](Cc2ccc([N+](=O)[O-])cc2)cc1 | -6.8% | -2.3% | 0.1%[11.5 µM] | -1.2% | -2.3% | -12.7%
CCN(CC)S(=O)(=O)c1ccc(Oc2ccccc2)c(N)c1 | -6.0% | 2.9% | 2.3% | 9.6% | 10.7% | -5.4%
CC(OC(=O)c1ccc(F)c(S(=O)(=O)N2CCOCC2)c1)C(=O)NC1CCCC1 (stereo not drawn) | -0.6% | 5.0% | x | 10.1% | 1.3% | -1.9%
OCC1OC(n2cnc3c(=S)nc[nH]c32)CC1O (stereo not drawn) | x | x | x | -13.6% | -6.8% | 2.6%
CCN(CC(=O)Nc1ccc(OC)cc1)C(=O)CN1C(=O)NC(C)(c2ccc3ccccc3c2)C1=O (stereo not drawn) | -3.5% | -1.9% | -5.9% | 3.7% | -0.9% | 0.2%
O=C(COc1ccc(Br)cc1)N/N=C1/SCC(=O)N1Cc1ccco1 | 5.6% | 2.9% | 3.1% | u | 0.0% | 23.8µM*

Bioassay records: PubChem, National Center for Advancing Translational Sciences (NCATS)
